One may read the inhibition as the relative decrease from the control value, in per cent.

Among the data in ChEMBL document CHEMBL1961873, “Compounds: GSK PKIS; Assays: Nanosyn kinase panel” (2012) are inhibition values, retold here.

The subject of test [1] is Proto-oncogene tyrosine-protein kinase receptor Ret (Homo sapiens), P07949 [Y791F]. The following applies: at 1 µM.
Test [2] has as its target Macrophage-stimulating protein receptor (Homo sapiens) (UniProt Q04912). Conditions: at 0.1 µM.
The target is the same in test [3]. Conditions: at 1 µM.
The target of test [4] is Proto-oncogene tyrosine-protein kinase ROS (Homo sapiens) (UniProt P08922). Conditions: at 0.1 µM.
The target is the same in test [5]. Conditions: at 1 µM.
For test [6], the target named is Proto-oncogene tyrosine-protein kinase Src (Homo sapiens) (UniProt P12931). The following applies: at 0.1 µM.
Test [7] has the same target. The following applies: at 1 µM.
Test [8] deals with Tyrosine-protein kinase Srms (Homo sapiens) (UniProt Q9H3Y6). Conditions: at 0.1 µM.
Test [9] has the same target. The following applies: at 1 µM.
In test [10] the target is Tyrosine-protein kinase SYK (Homo sapiens) (UniProt P43405). Conditions: at 0.1 µM.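 Note: reported percentages are mean inhibition values for SYK.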

Chain of Proto-oncogene tyrosine-protein kinase Src (Homo sapiens) (P12931 2-536 limits assumed): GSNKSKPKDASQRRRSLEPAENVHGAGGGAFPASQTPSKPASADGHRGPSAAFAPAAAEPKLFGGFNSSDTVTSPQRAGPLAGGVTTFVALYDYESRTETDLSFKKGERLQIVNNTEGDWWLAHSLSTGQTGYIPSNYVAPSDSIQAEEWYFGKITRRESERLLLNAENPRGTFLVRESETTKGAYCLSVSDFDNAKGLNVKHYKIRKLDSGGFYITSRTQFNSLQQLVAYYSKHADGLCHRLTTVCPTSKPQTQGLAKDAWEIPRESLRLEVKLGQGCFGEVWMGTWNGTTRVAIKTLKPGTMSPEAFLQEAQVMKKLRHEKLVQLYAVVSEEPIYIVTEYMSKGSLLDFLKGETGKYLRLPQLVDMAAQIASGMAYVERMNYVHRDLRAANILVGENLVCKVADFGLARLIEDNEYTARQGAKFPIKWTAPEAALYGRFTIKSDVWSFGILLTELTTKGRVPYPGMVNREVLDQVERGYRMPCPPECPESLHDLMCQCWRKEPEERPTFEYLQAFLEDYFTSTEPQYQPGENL
Chain of Tyrosine-protein kinase Srms (Homo sapiens) (Q9H3Y6 whole entry): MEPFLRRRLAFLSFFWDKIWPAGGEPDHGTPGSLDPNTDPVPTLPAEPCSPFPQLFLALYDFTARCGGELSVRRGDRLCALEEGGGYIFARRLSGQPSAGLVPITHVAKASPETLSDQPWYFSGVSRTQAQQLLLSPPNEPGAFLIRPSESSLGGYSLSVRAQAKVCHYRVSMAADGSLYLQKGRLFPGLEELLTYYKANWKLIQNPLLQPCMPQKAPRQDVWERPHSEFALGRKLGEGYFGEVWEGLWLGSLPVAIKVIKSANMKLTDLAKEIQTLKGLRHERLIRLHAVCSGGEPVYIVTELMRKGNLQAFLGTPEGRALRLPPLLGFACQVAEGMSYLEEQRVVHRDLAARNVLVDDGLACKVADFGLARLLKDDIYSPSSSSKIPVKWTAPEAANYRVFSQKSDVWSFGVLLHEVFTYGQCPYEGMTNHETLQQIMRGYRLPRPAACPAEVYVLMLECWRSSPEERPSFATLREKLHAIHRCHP
Chain of Proto-oncogene tyrosine-protein kinase ROS (Homo sapiens) (P08922 whole entry): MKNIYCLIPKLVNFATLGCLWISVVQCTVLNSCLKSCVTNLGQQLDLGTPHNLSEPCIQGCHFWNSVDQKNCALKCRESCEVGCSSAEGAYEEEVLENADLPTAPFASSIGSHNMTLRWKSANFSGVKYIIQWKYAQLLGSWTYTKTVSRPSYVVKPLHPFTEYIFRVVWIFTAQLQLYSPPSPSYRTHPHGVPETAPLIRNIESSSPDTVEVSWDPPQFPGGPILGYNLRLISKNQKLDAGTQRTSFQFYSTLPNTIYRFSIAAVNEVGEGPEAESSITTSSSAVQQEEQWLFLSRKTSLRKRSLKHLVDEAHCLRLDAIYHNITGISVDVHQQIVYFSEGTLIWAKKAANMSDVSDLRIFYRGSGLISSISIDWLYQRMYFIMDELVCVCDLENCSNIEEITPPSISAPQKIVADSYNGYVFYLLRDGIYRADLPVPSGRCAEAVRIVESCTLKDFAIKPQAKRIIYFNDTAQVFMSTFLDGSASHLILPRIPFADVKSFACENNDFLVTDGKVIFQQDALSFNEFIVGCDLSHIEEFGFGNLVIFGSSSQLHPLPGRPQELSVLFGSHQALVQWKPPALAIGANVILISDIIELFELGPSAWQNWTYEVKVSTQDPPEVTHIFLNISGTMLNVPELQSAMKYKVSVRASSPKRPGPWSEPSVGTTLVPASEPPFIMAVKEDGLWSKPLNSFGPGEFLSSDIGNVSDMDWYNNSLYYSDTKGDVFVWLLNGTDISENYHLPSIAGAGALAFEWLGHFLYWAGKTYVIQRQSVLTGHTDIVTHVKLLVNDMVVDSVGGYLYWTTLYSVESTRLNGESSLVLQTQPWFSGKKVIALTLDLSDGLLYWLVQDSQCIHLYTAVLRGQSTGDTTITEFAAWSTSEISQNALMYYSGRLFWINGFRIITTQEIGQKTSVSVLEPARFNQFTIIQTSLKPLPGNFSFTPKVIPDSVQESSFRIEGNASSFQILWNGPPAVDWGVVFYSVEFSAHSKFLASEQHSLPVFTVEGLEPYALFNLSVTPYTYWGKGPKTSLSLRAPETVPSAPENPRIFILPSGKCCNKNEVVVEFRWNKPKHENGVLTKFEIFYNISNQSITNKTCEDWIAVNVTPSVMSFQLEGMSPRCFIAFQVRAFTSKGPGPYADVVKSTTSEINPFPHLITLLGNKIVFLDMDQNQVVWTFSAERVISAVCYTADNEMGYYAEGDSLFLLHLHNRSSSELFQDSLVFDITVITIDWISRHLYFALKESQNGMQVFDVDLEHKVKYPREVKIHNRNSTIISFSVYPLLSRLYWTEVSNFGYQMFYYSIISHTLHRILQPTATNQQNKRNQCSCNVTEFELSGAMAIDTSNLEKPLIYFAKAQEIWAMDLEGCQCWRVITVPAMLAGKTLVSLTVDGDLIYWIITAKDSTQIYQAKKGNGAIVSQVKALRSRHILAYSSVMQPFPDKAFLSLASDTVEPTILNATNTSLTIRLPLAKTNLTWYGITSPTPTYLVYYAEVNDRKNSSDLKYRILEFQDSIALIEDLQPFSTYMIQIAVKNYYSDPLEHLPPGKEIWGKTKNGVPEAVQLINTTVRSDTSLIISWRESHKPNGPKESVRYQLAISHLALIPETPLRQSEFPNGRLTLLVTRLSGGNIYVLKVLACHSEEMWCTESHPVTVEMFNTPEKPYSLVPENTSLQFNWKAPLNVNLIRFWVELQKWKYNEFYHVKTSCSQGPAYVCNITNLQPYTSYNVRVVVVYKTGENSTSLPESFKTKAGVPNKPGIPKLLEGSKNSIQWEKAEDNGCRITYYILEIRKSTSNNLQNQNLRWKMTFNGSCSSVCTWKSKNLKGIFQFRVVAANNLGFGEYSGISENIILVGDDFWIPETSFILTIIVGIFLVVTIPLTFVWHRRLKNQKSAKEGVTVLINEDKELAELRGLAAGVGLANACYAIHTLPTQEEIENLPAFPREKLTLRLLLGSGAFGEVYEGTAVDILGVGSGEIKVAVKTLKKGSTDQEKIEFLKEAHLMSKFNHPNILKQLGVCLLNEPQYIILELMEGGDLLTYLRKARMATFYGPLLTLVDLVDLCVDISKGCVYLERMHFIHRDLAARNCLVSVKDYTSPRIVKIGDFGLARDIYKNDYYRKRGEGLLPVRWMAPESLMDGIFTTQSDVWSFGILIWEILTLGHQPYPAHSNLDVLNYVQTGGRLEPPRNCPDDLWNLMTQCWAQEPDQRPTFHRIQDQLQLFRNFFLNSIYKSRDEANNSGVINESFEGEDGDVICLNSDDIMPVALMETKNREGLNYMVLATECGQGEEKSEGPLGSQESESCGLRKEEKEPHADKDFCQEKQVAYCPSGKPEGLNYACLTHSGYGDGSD
Chain of Macrophage-stimulating protein receptor (Homo sapiens) (Q04912 25-304 limits assumed): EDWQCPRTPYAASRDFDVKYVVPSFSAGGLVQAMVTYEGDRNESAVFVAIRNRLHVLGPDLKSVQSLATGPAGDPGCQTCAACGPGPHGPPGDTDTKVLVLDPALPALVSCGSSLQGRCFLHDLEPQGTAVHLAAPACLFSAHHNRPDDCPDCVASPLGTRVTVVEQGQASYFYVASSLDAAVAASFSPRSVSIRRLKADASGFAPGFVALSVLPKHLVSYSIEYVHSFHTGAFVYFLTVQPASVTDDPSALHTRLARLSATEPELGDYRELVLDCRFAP
Chain of Macrophage-stimulating protein receptor (Homo sapiens) (Q04912 310-1400 limits assumed): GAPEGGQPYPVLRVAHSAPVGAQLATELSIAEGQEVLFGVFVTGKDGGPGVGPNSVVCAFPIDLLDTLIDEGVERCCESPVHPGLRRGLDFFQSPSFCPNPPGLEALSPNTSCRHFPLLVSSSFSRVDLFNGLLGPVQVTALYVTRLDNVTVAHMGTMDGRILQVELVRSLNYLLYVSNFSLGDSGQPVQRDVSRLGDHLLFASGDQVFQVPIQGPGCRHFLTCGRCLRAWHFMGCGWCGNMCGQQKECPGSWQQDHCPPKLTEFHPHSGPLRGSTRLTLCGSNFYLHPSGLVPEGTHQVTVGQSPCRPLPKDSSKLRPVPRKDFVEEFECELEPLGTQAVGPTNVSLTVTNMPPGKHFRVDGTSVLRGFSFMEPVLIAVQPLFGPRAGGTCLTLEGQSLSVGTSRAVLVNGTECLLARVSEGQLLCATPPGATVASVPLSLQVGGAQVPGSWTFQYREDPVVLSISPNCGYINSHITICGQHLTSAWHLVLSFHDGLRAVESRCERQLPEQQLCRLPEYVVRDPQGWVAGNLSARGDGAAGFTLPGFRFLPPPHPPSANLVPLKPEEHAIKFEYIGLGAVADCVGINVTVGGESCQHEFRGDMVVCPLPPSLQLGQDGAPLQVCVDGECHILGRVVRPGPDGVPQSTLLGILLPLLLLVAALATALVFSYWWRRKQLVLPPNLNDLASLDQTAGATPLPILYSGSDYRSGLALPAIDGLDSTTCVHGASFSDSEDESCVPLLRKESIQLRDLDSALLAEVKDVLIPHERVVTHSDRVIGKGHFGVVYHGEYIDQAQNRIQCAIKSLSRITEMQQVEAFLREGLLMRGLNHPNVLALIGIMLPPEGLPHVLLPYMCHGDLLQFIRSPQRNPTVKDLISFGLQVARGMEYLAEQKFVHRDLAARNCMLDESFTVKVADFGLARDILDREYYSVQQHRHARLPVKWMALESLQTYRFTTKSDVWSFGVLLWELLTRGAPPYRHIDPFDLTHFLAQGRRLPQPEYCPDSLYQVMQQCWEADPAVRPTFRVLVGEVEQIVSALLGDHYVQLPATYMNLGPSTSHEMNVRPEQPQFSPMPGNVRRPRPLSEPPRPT

For the compound `CC1=C(C(=O)Nc2ccc3[nH]ncc3c2)C(c2ccc(F)cc2)NC(=O)N1` (stereo not given), the inhibition was 42.4% in test [1]; 4.69% in test [2]; 21.4% in test [3]; 7.19% in [4]; 29.2% in [5]; -8.18% in test [6]. Besides, the inhibition in test [7] was 4.28%; in [8], 0.2%; in [9], 2.69%; in test [10], 0.2%.

For `N#Cc1c(NC(=O)c2cccc3ccccc23)sc2c1CCCC2`, the inhibition was found to be 2.2% in [1]; 1.52% in test [2]; 3.88% in [3]; 3.2% in test [4]; 5.26% in [5]; 12.3% in test [6]. The inhibition is 7.06% in test [7], -0.23% in test [8], -0.56% in test [9] and -4.41% in [10].

On to `Nc1ncnc2occ(-c3ccc(NC(=O)Nc4cc(C(F)(F)F)cc(C(F)(F)F)c4)cc3)c12`, for which the inhibition in test [1] is 75.6%; in [2], -3.85%; in test [3], 7.91%; in test [4], 1.98%; in test [5], 15.9%; in [6] it was -4.73%. Moreover, the inhibition in test [7] was 24.4%; in test [8], -0.11%; in test [9], -0.05%; in test [10], -5.69%.

In the case of `COc1cc(C)c(NC(=O)CN(C)C)cc1Nc1nc(Nc2cccc(F)c2C(N)=O)c2cc[nH]c2n1`, the inhibition in [1] amounted to 2.8%; in [2], 3.91%; in test [3], 3.91%; in [4], 79.7%; in test [5], 86%; in test [6] it was 11.1%. Besides, the inhibition in test [7] stood at 6.65%; in test [8], 1.04%; in test [9] it was 1.18%; in test [10], 0.17%.

Regarding `CC(=O)Nc1cccc(C#Cc2cncnc2Nc2ccc(OCc3cccc(F)c3)c(Cl)c2)n1`, the inhibition in [1] was 13.9%; in test [2] it was 0.21%; in test [3], 0.21%; in test [4] it was 2.41%; in test [5], -0.69%; in test [6] it was 2.96%. Also, the inhibition in test [7] was 0.48%; in test [8], 1.99%; in [9], 6.25%; in test [10] it was 5.47%.

Consider `O=C1NC(=O)C(c2ccccc2Cl)=C1Nc1cccc(O)c1`, for which the inhibition in test [1] amounted to 6.27%; in test [2], 1.7%; in [3], 4.87%; in test [4], 3.13%; in [5] it was 6.28%; in test [6], 3.41%. The inhibition was 7.83% in test [7], -0.89% in test [8], -2.12% in test [9] and 0.85% in test [10].

With `COc1cc2ncn(-c3cc(O[C@@H](C)c4ccccc4Cl)c(C(N)=O)s3)c2cc1OC`, the inhibition was 72% in test [1]; -0.14% in [2]; 2.55% in test [3]; 5.59% in test [4]; 29.1% in test [5]; 10.3% in [6]. Further, the inhibition is 30.1% in test [7], -3.6% in [8], -1.13% in test [9] and -2.93% in [10].

Consider `COc1cc2ncn(-c3cc(OCc4ccccc4C(F)(F)F)c(C(N)=O)s3)c2cc1OC`, for which the inhibition was found to be 50.6% in test [1]; 4.5% in test [2]; 8.36% in test [3]; 5.76% in test [4]; 20.6% in [5]; 8.15% in test [6]. In addition, the inhibition in test [7] was 21.2%; in [8], -2.2%; in test [9], -0.81%; in test [10] it was -2.39%.

`O=C(Nc1n[nH]c2nc(-c3ccco3)c(Br)cc12)C1CC1`: the inhibition in test [1] is -2.51%; in [2], 1.47%; in test [3] it was 4.05%; in test [4] it was 3.63%; in [5], 3.03%; in [6], 12.5%. In addition, the inhibition was 14.2% in test [7], -2.24% in test [8], -0.3% in test [9] and 0.12% in [10].

Consider `CCCN1CCC(Oc2cc(Nc3nc(Nc4cccc(F)c4C(N)=O)c4cc[nH]c4n3)c(OC)cc2Cl)CC1`, for which the inhibition in test [1] was 16.9%; in [2], 1.16%; in test [3], 6.9%; in [4], 8.27%; in test [5], 38.9%; in [6] it was -3.73%. Moreover, the inhibition in test [7] is 6.62%; in test [8], 2.85%; in [9] it was 0.37%; in [10] it was 1.01%.

Take `CCc1cccc(NC(=O)Nc2ccc(Oc3ccc4nc(NC(=O)OC)[nH]c4c3)cc2)c1`: the inhibition in test [1] was 74.6%; in test [2], 5.94%; in [3], 5.62%; in [4], -0.48%; in [5], 0.49%; in test [6] it was 0.79%. The inhibition in test [7] amounted to 5.84%; in [8], 0.61%; in [9], 1.28%; in test [10], 2.75%.

On to `COc1ccc(COc2ccc(Cc3cnc(N)nc3N)cc2OC)cc1`, for which the inhibition in test [1] turned out to be 4.28%; in test [2], 1.99%; in [3], 5.55%; in test [4], 5.47%; in test [5] it was 4.98%; in test [6], 3.77%. Further, the inhibition in [7] is 1.97%; in test [8] it was 1.82%; in test [9], 1.88%; in test [10], 1.51%.

As to `CS(=O)(=O)CCNCc1nc(-c2ccc3ncnc(Nc4ccc(F)c(Cl)c4)c3c2)cs1`, the inhibition in test [1] was 31%; in [2], 1.17%; in [3], -0.2%; in [4], -1.86%; in test [5] it was 1.3%; in test [6], 8.61%. In addition, the inhibition is 9.31% in test [7], -0.09% in [8], 1.81% in test [9] and 2.81% in [10].

As to `CCn1c(-c2nonc2N)nc2cncc(C(=O)N3CCNCC3)c21`, the inhibition in [1] was found to be 5.78%; in test [2], 3.02%; in test [3], 4.33%; in test [4], 7.86%; in test [5] it was 7.97%; in test [6], 14.1%. In addition, the inhibition was 16.4% in test [7], -3.72% in test [8], -2.89% in [9] and -1.71% in test [10].

Regarding `Nc1ncnc2occ(-c3ccc(NC(=O)Nc4cccc(C(F)(F)F)c4)cc3)c12`, the inhibition in test [1] stood at 86.3%; in test [2] it was 2.56%; in test [3] it was 27.7%; in test [4], 6%; in [5], 21.7%; in test [6] it was 14.4%. Further, the inhibition was 52.8% in test [7], -4.22% in [8], -3.07% in test [9] and -4.82% in [10].

`Cc1nnc(-c2ccc(C)c(-c3ccc(C(=O)Nc4cccc(C#N)c4)cc3)c2)o1`: the inhibition in test [1] is 15.7%; in test [2], 1.95%; in [3] it was 3.79%; in test [4], 1.81%; in [5] it was 1.44%; in test [6] it was 3.95%. Also, the inhibition in [7] is 6.82%; in test [8], -0.52%; in test [9] it was 0.42%; in test [10] it was 3.5%.

Consider `COC(=O)Nc1nc2cc(Oc3ccc(NC(=O)Nc4cccc(C(=O)O)c4)cc3)ccc2[nH]1`, for which the inhibition in test [1] was 26.3%; in test [2], 0.89%; in test [3], 5.64%; in [4], -2.86%; in [5] it was 3.11%; in test [6] it was 1.83%. For the same compound, the inhibition in test [7] worked out at 7.71%; in [8] it was 0.44%; in [9] it was 0.74%; in test [10], 5.41%.
